Bioassay records deposited in PubChem by National Center for Advancing Translational Sciences (NCATS).
ClpP mod – qHTS Assay for Activators of ClpP; ATP-dependent Clp protease proteolytic subunit (Bacillus subtilis (strain 168)), P80244; purified B. subtilis ClpP, FRET peptide cleavage, 20 min; Potency, µM (top dose mostly 57.5 µM); 340,000 compounds, 1.9% hits; AID 651965, 2013; active means well fitted falling curve with a large enough effect; inconclusive means small, poorly fitted or top-dose-only effect; inactive means no such curve, though single readings can be large or run the other way; further: the source files actives as falling curves though it sought activators and does not explain the sign; nearly all actives have a fitted effect of over 65% in size
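Buffer: 100 mM Tris/HCl pH8, 100 mM KCl, 0.05% low protease BSA, 2.5% glycerol, 0.01% Tween-20. ClpP 10 microg/mL final; 20 min RT; delta FRET normalized to ADEP and DMSO controls.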
IL-1B inflam inh – blocks inflammasome-driven IL-1 beta release; activity change, % at 57.5 µM; 360,000 compounds, 4.7% hits; THP-1 LPS/ATP IL-1B secretion, AlphaLISA, 16 h; hits give low values; in the data active means activity change below about -50%; inconclusive means mostly about -30% to -49%
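THP-1 cells pretreated 1 hr with compounds (up to 57.5 uM final), then stimulated with LPS (250 ng/mL final) plus ATP (1.25 mM final); secreted IL-1B measured by AlphaLISA after 16 hr, decreased signal indicating inhibition.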
D3 ag – activates the human D3 dopamine receptor. AID 652048. max activation, %. P35462. 410,000 compounds, 0.58% hits. D3R DiscoveRx beta-arrestin cells, luminescence, 90 min; in the data active means max activation above about 30%
Target sequence (P35462 whole entry, looked up): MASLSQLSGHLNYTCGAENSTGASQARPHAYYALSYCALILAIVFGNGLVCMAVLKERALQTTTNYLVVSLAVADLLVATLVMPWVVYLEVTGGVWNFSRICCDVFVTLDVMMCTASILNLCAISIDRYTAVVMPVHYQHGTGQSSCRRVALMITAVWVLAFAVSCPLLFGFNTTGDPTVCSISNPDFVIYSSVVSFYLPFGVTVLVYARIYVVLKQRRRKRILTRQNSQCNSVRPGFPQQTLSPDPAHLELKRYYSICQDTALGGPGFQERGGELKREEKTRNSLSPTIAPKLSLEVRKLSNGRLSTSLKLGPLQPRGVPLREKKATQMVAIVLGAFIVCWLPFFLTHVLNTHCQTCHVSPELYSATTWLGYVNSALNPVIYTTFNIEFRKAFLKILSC
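Agonist-mode cell screen: cells plated at 1500/well and incubated overnight at 37 °C, then exposed to library compounds for 90 min at 37 °C. Detection reagent was added for 30–60 min at room temperature, and luminescence was read.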
DT40 TDP1 CPT – DT40-hTDP1 cell growth loss with CPT; chicken DT40 Tdp1-/-;hTDP1 cells + 20 nM CPT, ATP luminescence, 48 h; 420,000 compounds, 12% hits; AID 686979; Potency, µM (highest dose often 46.2 µM), hits mostly inhibitors; further: nearly all actives have a fitted effect of over 55% in size
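Cell growth measured by CellTiter-Glo luminescence after a minimum 48 h, 37 C compound exposure with 20 nM CPT in Tdp1-knockout DT40 cells stably expressing hTDP1, seeded 400/well; qHTS titration format.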
DRD3 antagonist – antagonists of human D3 dopamine receptor; max response, negative = inhibition, %; 360,000 compounds, 2.5% hits; P35462; D3R cells, DiscoveRx beta-arrestin luminescence, antagonist mode; hits give low values; AID 652054; in the data active means max response below about -50%; inconclusive means no clear call, values can overlap the other calls
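Cells expressing the human receptor were seeded at 1500 cells/well, incubated overnight at 37 degrees C in 5% CO2, then exposed to library compounds with dopamine controls for 90 minutes at 37 degrees C before luminescent detection.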
DT40 TDP1 no CPT – qHTS for Inhibitors of human tyrosyl-DNA phosphodiesterase 1 (TDP1): qHTS in cells in absence of CPT | DT40 Tdp1-/- hTDP1 cells, no CPT, ATP luminescence, 48 h | Potency, µM (titrated, usually from 46.2 µM), actives largely listed as inhibitors | 420,000 compounds, 15% hits | AID 686978, 2013; further: nearly all actives have a fitted effect of over 55% in size
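Camptothecin absent (DMSO only). Human TDP1-complemented DT40 knockout cells, 400 cells/well, 37 °C for minimum 48 hr; ATP measured via CellTiter-Glo, 30 min dark incubation, luminescence.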
Numbers stand for hits; . = inactive; ? = inconclusive; / = not tested or not shown; [ ] = dose if it differs, or a comment. The list is not random: actives were taken first. Their share in the collection is about 21%. Unless noted, the call rests on the fitted dose curve; in most records, active means well fitted inhibition curve with a large enough effect; inconclusive means small, poorly fitted or top-dose-only effect; inactive means flat fitted curve, though single readings scatter.

SMILES	ClpP mod	IL-1B inflam inh	D3 ag	DT40 TDP1 CPT	DRD3 antagonist	DT40 TDP1 no CPT
S=c1[nH]ncn1/N=C/c1ccc(Br)cc1	.	.	.	?	-109	.
CCc1ccc(NC(=O)C2=C(C)C(=O)OC23CCCCC3)cc1	.	/	.	16µM	/	16µM
COc1ccc(OC)c(C2=NNC(=NCc3ccc4c(c3)OCO4)SC2)c1	/	.	.	?	.	?
Cc1cc(C)c(C)c(S(=O)(=O)N2CCN(c3ccc(O)cc3)CC2)c1C	/	.	.	.	.	?
COc1cccc(CN(C)C(=O)c2cc(-c3ccc(F)cc3)nc3ccccc23)c1	.	.	.	21µM	.	21µM
CCC(=O)N(C1=C(NC(C)C)C(=O)c2ccccc2C1=O)C(C)C	.	.	.	21µM	.	9.2µM
COc1ccc(-n2c(=O)c3ccccc3n(Cc3ccccc3C)c2=O)c(OC)c1	.	/	.	21µM	/	?
O=C(O)c1ccccc1O	.	.	.	.	.	.
O=C(NCc1ccccn1)c1ccc2nc(C3CCCCC3)oc2c1	.	.	.	.	.	.
CCCNC(=O)c1cnn2c(C(F)F)cc(-c3ccccc3)nc12	.	/	.	21µM	/	21µM
CC1CCN(C(=O)COC(=O)c2n[nH]c3ccccc23)CC1	28.2µM	.	.	.	-53.5	.
Cc1ccc(C)c(-c2nnc(NC(=O)COc3ccccc3)o2)c1	.	.	.	?	.	?
O=C(CSc1nc2ccccc2s1)c1ccc(O)cc1O	.	.	.	?	.	.
C=C(C)[C@@H]1CC=C(CN2CCN(Cc3ccccc3)CC2)CC1	/	.	.	?	-65.0	?
CCC1CN(CCNC(=O)c2ccc(C#CC(C)(C)O)cc2)Cc2cc(OC)ccc2O1 (configuration not stated)	/	/	/	.[9.04 µM]	/	?
NC(=S)N/N=C/c1ccc(-c2ccc(Cl)c(Cl)c2)o1	?	.	.	23µM	?	13µM
CCOC(=O)c1ccc(NC(=O)Cn2nc(C)c3nn(-c4ccc(Cl)cc4)c(C)c3c2=O)cc1	.	/	.	.	/	?
COc1cc2oc(=O)ccc2cc1[C@@H](O)[C@@H]1OC(C)(C)OC1(C)C	.	.	.	.	.	.
COc1ccc(-c2cc3c(=O)n(CC(=O)NCc4ccc(C)cc4)ncn3n2)cc1	.	.	.	7.31µM	.	6.51µM
O=C(C=Cc1ccco1)c1ccco1	.	?	.	.	.	.
O=C(/C=C/c1cccc2ccccc12)N1CCOCC1	/	.	.	.	.	.
CC(=O)c1cccc(NC(=O)c2ccc(-n3c(C)nnc3C)cc2)c1	.	/	.	.	/	.
CCOC(=O)/C=C/C(=O)OCC(=O)Nc1cccc(Br)c1	/	-62	.	.	.	?
COc1ccc(C(=O)NCCNC(=O)c2ccc(OC)cc2)cc1	/	.	.	.	.	.
Cc1cc(Cl)n2c(nc3ccccc32)c1C#N	.	-100	.	0.41µM	-73	0.46µM
O=C(O)c1cc(O)c2c(c1)[C@H]([C@H]1c3cc(C(=O)O)cc(O)c3C(=O)c3c(O[C@@H]4O[C@H](CO)[C@@H](O)[C@H](O)[C@H]4O)cccc31)c1cccc(O[C@@H]3O[C@H](CO)[C@@H](O)[C@H](O)[C@H]3O)c1C2=O	/	/	.	.	/	.
